Shown are actives, neighbours in structure and some others; about 21% of the full set was active somewhere.
Sm TGR inh: S. mansoni TGR enzyme inhibition; Q962Y6; purified TGR, DTNB reduction, TNB absorbance 405 nm; Potency, µM (titrated, usually from 114 µM), for inactives: top-dose activity change, negative = inhibition, most hits filed as inhibitors; actives 3% (n = 360,000); AID 485364; note: potency is the fitted concentration of half-maximal effect; % is set by controls: 0 for no effect and ±100 for the full control effect; nearly all actives have a fitted effect of over 60% in size
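TGR 20 nM + NADPH 100 uM (dispensed conc.), cpd preinc 15 min RT; start with NADPH (500 uM addition) then DTNB (15 mM addition). Kinetic TNB absorbance, 405 nm filter. Four-parameter Hill fit across titration.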
NS1 function inh: inhibitors of influenza NS1 protein function | Potency, µM (series often up to 46.1 µM), for inactives: top-dose activity, positive = more growth | actives 0.4% (n = 270,000); calls by dose curve; note: potency is the fitted concentration of half-maximal effect; actives are rising curves; nearly all actives have a fitted effect of over 50% in size
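Compounds were scored for reversing the slow growth caused by influenza A NS1 in S. cerevisiae, measured by optical density at 600 nm. Assay medium contained 2% galactose at pH 6.0; NS1-free yeast of the same strain were the positive control.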
Pf growth 96h: P. falciparum growth inhibition at 96 hours; P. falciparum luciferase reporter growth, 96 h; actives 6.9% (n = 320,000); Potency, µM (titrated, usually from 28.7 µM), for the others: at the top dose activity change, negative = inhibition, usual class: inhibitors; note: potency is the fitted concentration of half-maximal effect; % is set by controls: 0 for no effect and ±100 for the full control effect
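Parasite growth measured via integrated firefly luciferase reporter in P. falciparum. Infected erythrocytes at 2% hematocrit, 0.05% parasitemia final were treated 96 hours at 37 C under 5% CO2, and luminescence was read.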
Shiga toxin inh: blocks Shiga toxin action in Vero cells | actives 9.2% (n = 290,000) | Vero cells, Shiga toxin protein synthesis inhibition reporter | inhibition, % at 38.7 µM; in the data active = inhibition mostly above about 28%, no sharp cut-off; inactive = mostly below about 43%; note: 0% is about no effect
Pf growth 48h: P. falciparum growth inhibition at 48 hours (one generation). P. falciparum luciferase growth in erythrocytes, 48 h. Potency, µM (series often up to 28.7 µM), for the others: at the highest dose activity change, negative = inhibition, actives largely listed as inhibitors. actives 5.9% (n = 310,000). AID 504832; note: potency is the fitted concentration of half-maximal effect; % is set by controls: 0 for no effect and ±100 for the full control effect
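In quantitative HTS format, infected erythrocytes bearing luciferase-reporter parasites were treated for a single generation at 37 C. Luminescence after adding detection reagent served as the growth measure.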
Cycloheximide cs: affects cycloheximide protein synthesis inhibition readout, counter-screen; cell reporter, cycloheximide protein synthesis inhibition counterscreen; max response, %; actives 12% (n = 300,000); AID 2314; in the data active = max response mostly above about 13%, no sharp cut-off; inactive = mostly below about 14%; note: read at 38.3 µM for the half of the compounds with a filed dose; 0% is about no effect
Active calls of the source: *; i = inactive; ? = inconclusive; / = no result given; + = active, no number; [ ] = another dose, or the depositor's remark. Unless noted, calls come from the whole dose curve; as a rule, active = well fitted curve in the direction sought with a large enough effect; inconclusive = small, poorly fitted or top-dose-only effect, or another doubt; inactive = no such curve, though single readings can be large; an effect the other way counts as inactive or inconclusive.

SMILES	Sm TGR inh	NS1 function inh	Pf growth 96h	Shiga toxin inh	Pf growth 48h	Cycloheximide cs
CCN(CC)c1ccc(/C=C2/SC(=O)N(C(C)C)C2=O)o1	11µM*	-45%	?	-7	?	-5
OC1OC[C@H](O)[C@H](O)[C@H]1O (stereo partly drawn)	/	/	/	-1	/	-6
CC(C)c1cnc2c(c1SCC(=O)Nc1cccc(F)c1)c(=O)n(C)c(=O)n2C	-2%	/	/	/	/	/
COc1ccc(-n2c(O)c(Cc3ccccc3)c(=O)n3nc(-c4ccccc4)c(=O)cc23)cc1	-24%	13%	-3%	13	1%	11*
CC(=O)c1ccc(S(=O)(=O)N2CCn3cccc3C2C)cc1 (stereo not drawn)	35µM*	/	?	/	14%	/
COc1ccc(-c2cn(CCN)c(-c3ccncc3)n2)cc1	-17%	/	12%	/	-8%	/
Cc1ccc(O)c(NC(=O)c2nc3nc(C)cc(C(F)F)n3n2)c1	19%	/	/	/	/	/
Cc1cccc(N2CCN(C(=O)CCCCCn3c(=S)[nH]c4ccc(N5CCOCC5)cc4c3=O)CC2)c1C	-15%	16%	3%	-5	9.3µM*	-3
COc1ccc(C(=O)OCC(=O)N(C)C2CCS(=O)(=O)C2)cc1Br (stereo not drawn)	-2%	/	-11%	/	-20%	/
CC(=O)Oc1oc(-c2ccccc2)nc1C=Nc1ccccc1	18µM*	-39%	54%	30	29%	18
O=C(CCn1c(=O)c2cccn2c2cccnc21)Nc1ccccc1Br	7%	/	/	/	/	/
Cc1cccc(N2CCN(C(=O)c3cccc(N4CCCC4=O)c3)C(C)C2)c1 (stereo not drawn)	0%	5%	?	6	?	1
O=C(CN(c1cccc(Cl)c1)S(=O)(=O)c1ccc(Cl)cc1)N1CCc2ccccc2C1	1%	?	62%	4	12µM*	10
O=C(Nc1ccc(C(=O)N2CCN(c3ccc(F)cc3)CC2)cc1)C1=CSCCO1	-9%	2%	?	12	?	13
Cc1onc(-c2ccccc2Cl)c1C(=O)Nc1cccc2cccnc12	-20%	-63%	?	-12	9.3µM*	-1
CCc1c(C(=O)Nc2ccncc2)csc1C	-23%	-35%	?	-4	8.3µM*	6
O=C(O)CCC(=O)Nc1ccc(-c2csc(Nc3cccc4ccccc34)n2)cc1	-1%	/	1%	/	3%	/
CCOc1ccc(N2CC(C(=O)Nc3cccc(S(=O)(=O)NC4=NCCC4)c3)CC2=O)cc1 (stereo not drawn)	8%	3%	-1%	2	?	2
COc1ccccc1OCC(=O)N1CCCC(Nc2ccc(F)c(F)c2)C1 (stereo not drawn)	-4%	9%	13%	-5	1%	-4
O=[N+]([O-])c1ccc(O)c(/C=N/n2c(CO)nc3ccccc32)c1	0%	-45%	13µM*	-2	?	-3
CCOC(=O)c1c(NC(C)=O)c2c3c(sc2n1Cc1nc(-c2ccc(Cl)cc2)oc1C)CCCC3	3%	/	/	/	/	/
CCc1ccc(CNC(=O)c2ccc3c(c2)nc2n3CCOC2)cc1	3%	/	/	/	/	/
CCCCC1(C)NC(=O)N(CC(=O)Nc2cc(S(=O)(=O)N3CCOCC3)ccc2Cl)C1=O (stereo not drawn)	-20%	/	3%	/	-16%	/
Cc1coc2c(C)c3oc(=O)c(CCC(=O)NCc4ccccn4)c(C)c3cc12	-4%	2%	?	1	?	-2
COc1ccc(/C=N/NC(=O)NC23CC4CC(CC(C4)C2)C3)c(OC)c1	-2%	-5%	?	-6	8.3µM*	-5
SMILES	Sm TGR inh	NS1 function inh	Pf growth 96h	Shiga toxin inh	Pf growth 48h	Cycloheximide cs
Nc1ccccc1NC1CCCCC1	-5%	/	?	24	-19%	13
CCN(Cc1ccccc1)C(=O)CCc1nnc(CCCc2ccccc2)o1	-5%	-3%	-1%	57*	29%	22*
C#CCN(CC=C)C(=O)c1cccc(OC2CCN(S(C)(=O)=O)CC2)c1	-23%	5%	?	-3	2%	3
COc1ccc(C2(O)C(=O)Nc3ccc(C)cc32)cc1 (stereo not drawn)	-19%	2%	-9%	2	-2%	-4
CCOC(=O)CN1C(=O)S/C(=C\c2ccc(-c3ccc(C(=O)O)c(Cl)c3)o2)C1=O	-28%	2%	-18%	-4	?	2
COc1cccc(-c2nc(CS(=O)(=O)CC(=O)Nc3cc(OC)ccc3OC)c(C)o2)c1	50µM*	-1%	12%	-10	-21%	-3
O=C(OCC(=O)N1CCCCCC1)c1cccs1	-4%	-15%	20%	84*	6%	38*
COc1ccc(OC)c(-n2c(=S)[nH]c3cc(C(=O)N(C)Cc4ccccc4)ccc3c2=O)c1	1%	/	9.3µM*	-10	?	-4
COC(=O)CCC/C=C1\SC[C@@H](NC(=O)c2ccccc2)C1NC(C)=O (stereo partly drawn)	-4%	14%	4%	14	-20%	-3
O=[N+]([O-])c1cccnc1N1CCCCC1	0%	-3%	112%	-6	20%	-1
COc1ccc(Nc2nc(N)nc(CSC(=S)N3CCCCC3)n2)cc1	11%	/	2%	36*	4%	48*
COc1cccc(CNC(=O)c2ccc3c(c2)nc2n3CCC(C)C2)c1OC (stereo not drawn)	3%	/	/	/	/	/
COc1ccc(C2/C=C\CN(CC3CC3)CC(=O)N2Cc2ccc(F)cc2)cc1 (stereo not drawn)	-31%	-3%	30%	-12	31%	6
Cc1ccc(S(=O)(=O)Nc2ccccc2-c2ccccc2)cc1	1%	-19%	12µM*	-8	-6%	-5
CN1CCN(NC(=O)Nc2cc(Cl)cc(Cl)c2)CC1	-8%	-3%	44%	-4	-10%	-1
Cc1cccc(N2CCN(C(=O)CS(=O)(=O)Cc3nc(-c4ccccc4C)oc3C)CC2C)c1 (stereo not drawn)	6%	/	/	/	/	/
C=CCNc1nc(Nc2ccc(-c3nc4ccccc4o3)cc2)nc(N2CCOCC2)n1	-8%	25%	4.7µM*	24	/	6
Cc1nc(N)sc1N=Nc1ccccc1C(F)(F)F	18%	-1%	?	112*	-17%	45*

Source: PubChem BioAssay (National Center for Advancing Translational Sciences (NCATS))
